Bioassay records as filed in PubChem.
Sampled rows, rich in hits. Any-hit rate of the full collection: about 9.4%.
HttQ103 aggreg: inhibitors of mutant huntingtin aggregate formation in PC12 cells; PC12 HttQ103-GFP aggregates, Acumen cytometry, 40 h; Potency, µM (titrated, usually from 46.1 µM), inactives show at the top dose activity change, negative = inhibition, actives largely listed as inhibitors; hit rate 1.1% among 220,000; note: potency is the fitted concentration of half-maximal effect; % is set by controls: 0 for no effect and ±100 for the full control effect; nearly all actives have a fitted effect of over 60% in size
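Using laser scanning cytometry, GFP-positive aggregates were counted after lysis of PC12 cells induced with 100 nM tebufenozide to express HTT exon 1 Q103–GFP. Compounds were tested in titration.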
IMPase Li cell: membrane-permeable IMPase blocker, potentiated with lithium | CHO-M1 cells, IP1 TR-FRET (IP-One), carbachol + lithium | Potency, µM (series often up to 59.4 µM), for inactives: at the top dose activity, negative = IMPase inhibition, usual class: inhibitors | hit rate 0.35% among 210,000;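 note: IP1 builds up when IMPase is blocked and the TR-FRET signal falls; potency is the fitted concentration of half-maximal effect; plate controls were basal vehicle for no effect and high inhibitor control for full effect; nearly all actives have a fitted effect of over 50% in size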
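IP1 accumulation measured by competitive TR-FRET in lysed CHO-M1 cells after 30 min compound exposure at 37C, with a small lithium addition to potentiate weak responses. Hill-equation AC50 from ratio and donor-channel data.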
HTT ATP protect: protects HTT-Q103 PC12 cells, measured by ATP | Potency, µM (titrated, usually from 56.4 µM), without a hit: cytoprotection (ATP increase), usual class: activators | AID 1471 | hit rate 0.14% among 230,000 | PC12 HTT-Q103 induced, cytoprotection, ATP luminescence, 40 h; note: potency is the fitted concentration of half-maximal effect; % of control where 0% means no effect; nearly all actives have a fitted effect of over 45% in size
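Quantitative HTS on tebufenozide-induced (100 nM) PC12 cells expressing HTTQ103 exon 1–GFP; compounds tested as a concentration series; survival measured via cellular ATP.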
HPGD inh: HPGD (human) dehydrogenase inhibition. P15428. purified HPGD, NADH fluorescence kinetic, PGE2 substrate. Potency, µM, for the others: at the highest dose activity change, negative = inhibition, actives largely listed as inhibitors. hit rate 4.3% among 150,000; active = well fitted inhibition curve with a large enough effect, not every such curve was filed as active; inconclusive = small, poorly fitted or top-dose-only effect, or another doubt; inactive = no such curve, though single readings can be large or run the other way; note: potency is the fitted concentration of half-maximal effect; % is set by controls: 0 for no effect and ±100 for the full control effect
Target sequence (P15428 whole entry, looked up): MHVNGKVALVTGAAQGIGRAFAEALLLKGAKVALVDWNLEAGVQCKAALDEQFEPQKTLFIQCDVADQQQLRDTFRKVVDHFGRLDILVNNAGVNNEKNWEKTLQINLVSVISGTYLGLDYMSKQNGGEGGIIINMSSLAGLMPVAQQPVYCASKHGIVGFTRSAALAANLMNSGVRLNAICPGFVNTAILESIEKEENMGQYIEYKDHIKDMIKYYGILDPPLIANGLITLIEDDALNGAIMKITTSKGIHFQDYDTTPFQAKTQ
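NADH formation kinetics: reaction with 30 uM PGE2 and 1 mM NAD+ (final), 20 nM enzyme, Tris-HCl pH 8 with Tween 20, after 15 min compound preincubation at room temperature. Fluorescence change, last versus first of five reads.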
IMPase inh: IMPase inhibition in cells; P97697; CHO-M1 cells, IP1 accumulation, HTRF TR-FRET ratio; inhibition (IP1 accumulation), % at 46.1 µM; 120,000 tested, under 10 active; active = well fitted curve in the direction sought with a large enough effect in the signal ratio, not every such curve was filed as active; inconclusive = small, poorly fitted or top-dose-only effect, or a change in a side signal; inactive = no such curve, though single readings can be large or run the other way; the % refers to the signal ratio;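 note: cells stimulated with carbachol in lithium chloride buffer; plate controls were DMSO basal wells for no effect and reference inhibitor wells for full effect; higher means more IMPase inhibition seen as more IP1 and lower FRET ratio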
Target sequence (P97697 whole entry, looked up): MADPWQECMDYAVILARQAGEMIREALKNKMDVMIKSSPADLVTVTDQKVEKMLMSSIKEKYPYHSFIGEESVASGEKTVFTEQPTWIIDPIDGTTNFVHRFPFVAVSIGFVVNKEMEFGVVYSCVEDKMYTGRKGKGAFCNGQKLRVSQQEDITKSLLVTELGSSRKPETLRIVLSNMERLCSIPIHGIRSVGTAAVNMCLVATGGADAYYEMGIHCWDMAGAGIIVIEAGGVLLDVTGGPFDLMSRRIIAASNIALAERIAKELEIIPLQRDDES
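Seeded CHO-M1 cells were dosed with compound at up to 46 uM, stimulated with carbachol for 30 min, then lysed in IP-One detection reagents. Higher IP1 lowers the TR-FRET signal.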
ALDH1A1 block: ALDH1A1 (human) enzyme inhibition; Potency, µM (highest dose often 75.3 µM), for inactives: at the highest dose activity, negative = inhibition, hits mostly inhibitors; hit rate 7.3% among 220,000; Purified ALDH1A1, NADH fluorescence, propionaldehyde substrate; active = well fitted inhibition curve with a large enough effect, not every such curve was filed as active; inconclusive = small, poorly fitted or top-dose-only effect, or another doubt; inactive = no such curve, though single readings can be large or run the other way;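 note: potency is the fitted concentration of half-maximal effect; plate controls were no enzyme wells and a reference inhibitor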
An asterisk follows results filed as active; [ ] = dose if it differs, or a comment. Unless noted, calls come from the whole dose curve; as a rule, active = well fitted curve in the direction sought with a large enough effect; inconclusive = small, poorly fitted or top-dose-only effect, or another doubt; inactive = no such curve, though single readings can be large; an effect the other way counts as inactive or inconclusive.

Screening CCCCOc1ccc(Cn2c(=O)sc3ccccc32)cc1OC returned IMPase inh 0.
Screening CCc1nc2ccccc2c(=O)n1NC(=O)c1c(O)c2ccccc2n(CC)c1=O returned HttQ103 aggreg 3%[9.22 µM], IMPase Li cell 3%, HTT ATP protect 21%[10 µM] and ALDH1A1 block -3%.
`O=C(/C(N=Nc1cccc(C(F)(F)F)c1)=C(/O)c1cccs1)C(F)(F)F` gave HttQ103 aggreg -21%[9.22 µM], HTT ATP protect 1%[10 µM] and ALDH1A1 block 0%.
`COc1ccc(Nc2nc(N)c([N+](=O)[O-])c(N3CCOCC3)n2)cc1` gave HttQ103 aggreg -7%[9.22 µM] and HTT ATP protect 2%[10 µM].
O=C1NC(=O)C2C3C=CC(C3)C12 (configuration not stated) was read as HttQ103 aggreg 8% and HTT ATP protect 8%.
Screening Cc1ccccc1C1CC(=O)Oc2ccc(O)cc21 (configuration not stated) returned IMPase Li cell 1%, HTT ATP protect 14%[96.6 µM], HPGD inh 28µM* and ALDH1A1 block 20µM*.
CC(C)NC(=O)/C(C#N)=C/c1cccc(NC(=O)c2ccccc2Cl)c1 was read as HttQ103 aggreg 25%, IMPase Li cell 4%, HTT ATP protect 20%[10 µM], HPGD inh -23% and ALDH1A1 block 14µM*.
Screening CC(C)[C@]1(Cl)CC[C@@H]2[C@]3(C)CCC[C@@](C)(C(=O)O)[C@H]3C[C@H](Cl)[C@@]2(Cl)[C@H]1Cl returned IMPase Li cell 8%, HTT ATP protect -3%[10 µM], HPGD inh -9% and ALDH1A1 block 0%[13.5 µM].
For CC1=C(C(=O)OCC(C)C)C(c2ccccc2Cl)NC(=O)N1C (configuration not stated) the results were HttQ103 aggreg inconclusive, IMPase Li cell 1%[38.3 µM], HTT ATP protect -9%, HPGD inh -17%, IMPase inh 7 and ALDH1A1 block 20µM*.
`CCOCN(C(=O)CSc1nc2ccccc2[nH]1)c1c(C)cccc1CC` gave IMPase inh 17.
`O=C(Nc1ccc(Cl)c(C(F)(F)F)c1)C(Cc1ccccc1)NS(=O)(=O)c1ccc(Br)s1` (configuration not stated) gave IMPase inh 15.
Screening COC(=O)c1c(NC(=O)c2cccnc2)sc(C(=O)N(C)C)c1C returned HttQ103 aggreg 2%, IMPase Li cell -6%, HTT ATP protect 1.3µM*, HPGD inh -24% and ALDH1A1 block -6%.
For COc1ccc(N2C(=O)CC(N3CCN(c4ccc(S(C)(=O)=O)cc4)CC3)C2=O)cc1 (configuration not stated) the results were HttQ103 aggreg 8%[1.84 µM], IMPase Li cell 5%[38.3 µM], HTT ATP protect 9%, HPGD inh -12%, IMPase inh -1 and ALDH1A1 block 22µM*.
For Clc1cccc(NCc2nnc3n2CCCCC3)c1 the results were HttQ103 aggreg -6%, IMPase Li cell -1%, HTT ATP protect 4µM* and ALDH1A1 block 6%.
Cc1onc(-c2ccccc2)c1C(=O)N1CCCSC1=Nc1ccccc1 was read as HttQ103 aggreg inconclusive, IMPase Li cell 42%[38.3 µM], HTT ATP protect 2%[10 µM], HPGD inh -20%, IMPase inh 7 and ALDH1A1 block 11µM*.
C[C@H](C[C@H](N)C(=O)O)C(=O)O was read as IMPase Li cell 9%, HTT ATP protect -2%, HPGD inh -5%, IMPase inh 1 and ALDH1A1 block 1%.
`CCOc1ccc(NC(=O)Cn2c(=O)n(-c3ccc(C)cc3)c(=O)c3cc(OC)c(OC)cc32)cc1` gave IMPase inh 3.
`COc1ccc2c(c1OC)C(=O)N(c1cccc(C)c1)C2=O` gave HttQ103 aggreg 3%, IMPase Li cell 0%[38.3 µM], HTT ATP protect -9%, HPGD inh -13%, IMPase inh inconclusive and ALDH1A1 block 5µM*.
